Structures are written as SMILES. Screen size: about 52,000 compounds; about 4,300 (8.3%) were called active. The entries come from a sample that favours actives as a whole. Unmarked numbers belong to inactive results. Rule as the data show it: active = survival mostly below about 52% (no sharp cut-off); inactive = mostly above about 56%.

In the assay the test system is DeltatarO mutant. Put plainly: growth inhibition of S. aureus wild type versus tarO mutant, primary screen, teichoic acid synthesis inhibitors, RN4220, OD600 (AID 463173). The settings on record: OD600, 18 h, stronger effect = lower value, screened at 18.75 µg/mL (by protocol).
Take `CCc1ccc(C2=NN(CCC(=O)NCCc3ccc(Cl)cc3)C(=O)CC2)cc1`: the survival was 128%.

In the case of `Cn1c(CNc2ccc(Cl)cc2)nnc1SCc1ccc(Cl)cc1`, the survival is 68%.

Take `O=C(c1ccccc1F)N1c2nc(-c3ccco3)nn2C2(CCCCC2)[C@@H]2CCCC[C@@H]21`: the survival is 69%.

`Cc1cc(C)n(-c2nc3ccccc3nc2Nc2ccc(C(C)C)cc2)n1`: the survival was 8% (active).

Turning to `COc1ccc(C)cc1NC(=O)c1cc2c(=O)n3cccc(C)c3nc2s1`, the survival is 86%.

As to `CCN(Cc1nc(-c2ccc(OC)c(OC)c2)no1)S(=O)(=O)c1ccc(OC)cc1`, the survival was 47%.

Take `COc1cccc(-n2cc(C(=O)NCc3ccccc3OC)c3ccccc3c2=O)c1`: the survival was 72%.

Regarding `Cc1ccc2nc(-c3cccc(NC(=O)c4cccc5c(Cl)cccc45)c3)oc2c1`, the survival is 110%.

For the compound `Cc1nc2c(C(=O)NC(C)c3ccccc3)cnn2c(C)c1Cc1ccccc1` (centres undefined), the survival is 72%.

Consider `Cc1ccc(CNC(=O)c2nc(SCc3cccc(C)c3)ncc2Cl)cc1`, for which the survival was 117%.

Consider `CCCSc1nc2sc3c(c2c(=O)n1-c1ccc(C)c(Cl)c1)CCN(C(C)=O)C3`, for which the survival is 81%.

On to `CCc1ccccc1NC(=O)C(=O)c1cc(C)n(-c2ccccc2F)c1C`, for which the survival was 87%.

As to `CCOc1ccc(NC(=O)Cc2coc3ccc(C)cc23)cc1`, the survival is 106%.

For the compound `CN(C)c1ccc(Nc2ncnc3sc4c(c23)CCCC4)cc1`, the survival was 106%.

With `Cc1cc(Nc2ccc(Br)c(C)c2)n2nc(-c3ccco3)nc2n1`, the survival is -5% (active).

For the compound `CCCS(=O)(=O)c1c(Nc2ccccc2C)sc(C(=O)c2ccccc2)c1N`, the survival is 28% (active).

On to `O=C(Cn1ncc2c3ccccc3n(Cc3ccc(Cl)cc3)c2c1=O)NC1CCCCCC1`, for which the survival was 96%.

With `CCOc1ccc(-c2nnc(SCC(=O)Oc3ccccc3)o2)cc1`, the survival was 71%.

As to `Cc1cccc(C(=O)Nc2ccccc2OCc2cc(=O)n3cc(C)ccc3n2)c1`, the survival was 60%.

For the compound `COc1cccc(NC(=O)CSc2nc3ccc(NC(=O)c4cccs4)cc3s2)c1`, the survival was 65%.

In the case of `Cc1cccc(NC(=O)Cn2nnc(C(=O)Nc3ccc(F)c(Cl)c3)c2N)c1`, the survival is 101%.

On to `COCCNC(=O)c1ccc2c(c1)N(Cc1c(F)cccc1Cl)C(=O)c1ccccc1S2`, for which the survival is 78%.

As to `CCN(CC)S(=O)(=O)c1ccc2c(c1)N(CC(=O)NCCc1ccccc1)C(=O)CO2`, the survival was 76%.

Take `Cc1cccc(-c2nc3c4ccccc4n(CC(=O)Nc4cccc(F)c4)c(=O)n3n2)c1`: the survival was 95%.

As for `CCN(C(=O)CCc1nc(-c2ccc(C)cc2)no1)c1cc(C)ccc1C`, the survival is -4% (active).

`COc1ccc(-n2c(/C=C/c3cc(OC)c(OC)cc3OC)nc3cc4ccccc4cc3c2=O)cc1Cl`: the survival is 115%.

Take `Cc1ccc(NC(=O)c2nc(S(C)(=O)=O)ncc2N(Cc2ccco2)Cc2cccs2)cc1C`: the survival is 40% (active).

Consider `CCSc1ncc(Cl)c(C(=O)Nc2nc3ccc(OC)cc3s2)n1`, for which the survival was 83%.

On to `CCN(CC)C(=O)CSc1nc2c(c(=O)n(C)c(=O)n2C)n1Cc1ccccc1`, for which the survival was 76%.

As to `COc1ccccc1/C=C/c1nc(C#N)c(NCc2ccccc2)o1`, the survival is 83%.

Consider `CC(C)C(=O)Nc1cccc(C(=O)Nc2nncs2)c1`, for which the survival was 87%.

In the case of `COc1ccc(CNC(=O)c2cccn2-c2nnc(N3CCCCC3)s2)c(OC)c1`, the survival was 0% (active).

With `CCCn1c2ccccc2c2cnn(CC(=O)NCCCN(Cc3ccccc3)C(C)C)c(=O)c21`, the survival was 88%.

For the compound `CCc1ccc2occ(CC(=O)Nc3ccc(OC)c(Cl)c3)c2c1`, the survival was 88%.

As for `Cc1ccc(CN(C(=O)COc2ccc(Cl)c(C)c2)c2ccccn2)o1`, the survival is 52%.

In the case of `COc1cc(Cl)c(C)cc1NC(=O)CCc1c(C)nc2cc(-c3cccc(F)c3)nn2c1C`, the survival was 74%.

In the case of `CC(C)N1CC2=C(OC(N)=C(C#N)C2c2cccnc2)/C(=C/c2cccnc2)C1` (centres undefined), the survival was 85%.

On to `O=C(CSc1ccc2ccccc2n1)Nc1nsc(-c2ccc(Cl)cc2)n1`, for which the survival was 57%.

For `O=C(NCc1ccco1)c1ccc2c(c1)N(Cc1cccc(Cl)c1)C(=O)c1ccccc1S2=O` (centres undefined), the survival is 63%.

On to `CCN(CC)c1nc(-c2ccccc2)nc2ccccc12`, for which the survival is 86%.

For the compound `Cc1ccc(NC(=O)Cn2nnc(C(=O)NCCc3ccccc3)c2N)cc1Cl`, the survival was 105%.

Regarding `O=S(=O)(c1ccc2nsnc2c1)N1CCCCC1`, the survival was 66%.

For `CCc1ccccc1NC(=O)Cn1c(=O)n(C(C)C)c(=O)c2oc3ccccc3c21`, the survival was 66%.

On to `CC(C)(C)c1ccc(C(=O)Nc2ccccc2C(=O)OCc2cc(=O)n3ccsc3n2)cc1`, for which the survival is 73%.

`CCCCN(C)c1nnc(NC(=O)Nc2cccc(C(C)=O)c2)s1`: the survival was 93%.

For the compound `CCn1c2c(c(=O)n3ncc(C(=O)Nc4ccc(F)c(Cl)c4)c13)CN(Cc1ccc(OC)cc1)CC2`, the survival is 17% (active).

With `CCN(CC)c1nc(-c2ccc(C(C)(C)C)cc2)nc2ccccc12`, the survival was -1% (active).

Turning to `Cc1cc(C)cc(OCCCn2c(CCNC(=O)C3CCCCC3)nc3ccccc32)c1`, the survival was 35%.

As for `COc1ccc(-n2c3c(cc(-c4nc(-c5ccc(Cl)cc5)cs4)c2=O)C(=O)CC(C)(C)C3)cc1`, the survival is 140%.

Regarding `CCCOc1cccc(C(=O)Nc2ccc(-c3nc4ccccc4o3)cc2)c1`, the survival was 77%.

Consider `CCC(Cn1nnc2ccccc2c1=O)NC(=O)Nc1cc(C)cc(C)c1` (centres undefined), for which the survival is 41% (active).

`COc1ccc(Cl)cc1NC(=O)[C@H]1O[C@@H]2OC(C)(C)O[C@@H]2[C@H]2OC(C)(C)O[C@H]21`: the survival is 83%.

Consider `COc1ccc2oc(=O)c(-c3nnc(-c4ccc(C)cc4)o3)cc2c1`, for which the survival is 138%.

As for `O=S(=O)(NCc1ccc(F)cc1)c1ccc2[nH]c3c(c2c1)CCCCC3`, the survival is 61%.

With `Cc1ccc(NC(=O)CCS(=O)(=O)c2cccc3nonc23)c(C)c1`, the survival is 99%.

Take `CCCCNC(=O)CCC(=O)NNc1nc2ccccc2c2nc(-c3ccccc3)nn12`: the survival was 78%.

On to `O=C(COc1ccc2oc3c(c2c1)CCCC3)Nc1cccc(Br)c1`, for which the survival is 27% (active).

With `CCc1ccc(NC(=O)C(Cc2ccccc2)NS(=O)(=O)c2ccc3c(c2)c(=O)n(C)c(=O)n3C)cc1` (centres undefined), the survival was 45% (active).

On to `O=C(Cn1c(=O)sc2ccccc21)Nc1cccc(Cl)c1`, for which the survival is 83%.

Turning to `CCCn1c2ccccc2c2cnn(CC(=O)NCCCN3CCCCC3)c(=O)c21`, the survival is 94%.

As for `CCOC(=O)c1nc(Nc2ccccc2C)c2ccccc2n1`, the survival was 49%.

Consider `COc1ccccc1N1CCN(CCCNC(=O)Cn2ncc3c([nH]c4ccccc43)c2=O)CC1`, for which the survival is 55%.

In the case of `CCOc1ccccc1NC(=O)CSc1ncc(S(=O)(=O)c2ccc(C)c(C)c2)c(N)n1`, the survival was 99%.

Turning to `Cc1ccc(CN(Cc2ccco2)C(=O)c2ccccc2Br)o1`, the survival is 47%.

Values taken from PubChem BioAssay AID463173 (ICCB-Longwood Screening Facility, Harvard Medical School, 2010).
